In the library only some 2.4% were active in any assay of this set; here they are far more common.
D2 ag-1: Beta-Arrestin HTS for Positive Allosteric Modulators of the Human D2 Dopamine Receptor: Agonists | D(2) dopamine receptor (Homo sapiens), P14416 | DiscoveRx PathHunter D2 beta-arrestin, luminescence, 90 min; 100% = 57 uM dopamine signal | activation, % (no concentration beside the values) | hit rate 0.084% among 360,000 | AID 624465, 2012; in the data active = activation above about 40%; inconclusive = between about 15% and that limit
Target sequence (P14416 whole entry, looked up): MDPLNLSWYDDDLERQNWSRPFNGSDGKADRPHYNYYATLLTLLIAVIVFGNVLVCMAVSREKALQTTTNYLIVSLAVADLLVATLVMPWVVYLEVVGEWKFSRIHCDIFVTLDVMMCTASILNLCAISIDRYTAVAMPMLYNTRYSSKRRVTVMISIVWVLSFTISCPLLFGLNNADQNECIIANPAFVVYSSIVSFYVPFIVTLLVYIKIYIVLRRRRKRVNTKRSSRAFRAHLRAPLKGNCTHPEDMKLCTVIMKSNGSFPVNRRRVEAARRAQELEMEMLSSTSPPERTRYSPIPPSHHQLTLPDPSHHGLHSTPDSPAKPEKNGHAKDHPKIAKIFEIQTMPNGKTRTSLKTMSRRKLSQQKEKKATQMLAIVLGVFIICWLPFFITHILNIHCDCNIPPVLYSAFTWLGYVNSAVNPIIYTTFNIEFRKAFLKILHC
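DiscoveRx PathHunter D2 beta-arrestin cells (2,100/well) attached overnight, then compound-stimulated 90 min at 37 C in HBSS/10 mM HEPES/0.1% Tween-20 buffer; beta-galactosidase complementation read by luminescence after 1 h at ambient temperature. Dopamine 57 uM final (EC100) as control.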
D2 ag-2: HTS Assay for Allosteric Agonists of the Human D2 Dopamine Receptor: Primary Screen for Agonists. activation, % at 2 µM. HEK293 T-REx D2 cells, calcium flux agonist mode. D(2) dopamine receptor (Homo sapiens), P14416. hit rate 0.53% among 340,000;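 active = activation over 3 SD above normal in the single-dose calcium agonist read, cut at about 30% in these data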; note: 0% is about no effect
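In this primary screen, compounds producing a positive calcium signal within 180 s of addition to tetracycline-induced, force-coupled HEK293 Trex D2 cells are flagged; cells are dye-loaded with a no-wash calcium kit beforehand.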
D2 antagonist: HTS Assay for Allosteric Antagonists of the Human D2 Dopamine Receptor: Primary Screen for Antagonists | hit rate 2% among 340,000 | AID 485344, 2010 | D(2) dopamine receptor (Homo sapiens), P14416 | HEK293 TREx D2 cells, calcium flux, dopamine EC80 | inhibition, % at 10 µM; in the data active = inhibition above about 30%; inactive = below that, where a call was filed; note: 0% is about no effect
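Compounds are added to dye-loaded, induced HEK293 T-REx cells coupled to calcium release via D2; after a 3 min kinetic read an EC80 dopamine stimulus is given and fluorescence is recorded for 3 more min.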
D2 PAM-1: HTS Assay for Positive Allosteric Modulators of the Human D2 Dopamine Receptor: Primary Screen for Potentiators; D(2) dopamine receptor (Homo sapiens), P14416; HEK293 T-REx D2, calcium flux, EC20 dopamine potentiation; potentiation, % at 10 µM; hit rate 0.34% among 340,000;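 active = potentiation over 3 SD above the plate norm, cut at about 30% in these data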; note: 0% is about no effect
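Tetracycline-induced Hek293 Trex D2 cells, force-coupled to calcium, loaded with no-wash calcium dye. Compound added with 180 s kinetic read for agonism, then EC20 dopamine and a further 180 s read for potentiation.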
D2 PAM-2: Beta-Arrestin HTS for Positive Allosteric Modulators of the Human D2 Dopamine Receptor: Potentiators; D(2) dopamine receptor (Homo sapiens), P14416; DiscoveRx D2 beta-arrestin cells, luminescence, 90 min; 100% = 57 uM dopamine signal; potentiation, % (concentration not given with the values); hit rate 0.23% among 360,000; AID 624464, 2012; in the data active = potentiation above about 50%; inconclusive = mostly about 30% to 49%
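PathHunter D2 cells, attached overnight at 37 deg C, received compound in DMSO plus dopamine at EC20 (50 nM final) for 90 min at 37 deg C. Beta-arrestin recruitment was read as luminescence after 1 h with detection reagent at ambient temperature.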
* = called active by the depositor; ? = inconclusive; · = no result given.

SMILES	D2 ag-1	D2 ag-2	D2 antagonist	D2 PAM-1	D2 PAM-2
O=C(c1ccc2ncsc2c1)N1CCCCC1	-3	1	-5	-6	-6
COC(=O)c1c(SC)nc2ccccc2c1OCc1ccccc1C	·	·	·	3	·
CCCCCOc1ccc(C(=O)Nc2ccc(N3CCOCC3)cc2N2CCOCC2)cc1	-2	0	-12	78*	-2
Cc1cccc(N2CCN(C(=O)Cn3nc(Cc4cccnc4)c4ccccc4c3=O)CC2)c1C	·	·	·	-3	·
CC1Cc2ccccc2N1C(=O)COC(=O)c1ccc([N+](=O)[O-])o1 (centres undefined)	12	·	·	·	58*
COc1ccc(C(CNC(=O)C(C)(C)Oc2ccc(Cl)cc2)N2CCCCC2)cc1 (centres undefined)	-3	-1	86*	-30	-45
c1ccc(-c2ncnc3nc4n(c23)CCC4)cc1	0	0	34*	-2	-4
CCn1cc2nc(SCc3cccc(C(F)(F)F)c3)n(Cc3ccc(C)cc3)c(=O)c2n1	·	0	·	3	·
COc1ccc(Cn2c(C(=O)O)c(CNCc3ccc(C)o3)c3ccc(OC)cc32)cc1	·	1	·	1	·
COc1cc(/C=C2\SC(=Nc3ccccc3)NC2=O)cc(Cl)c1O	-2	74*	38*	-10	-15
COc1ccccc1C(=O)Oc1cc(N)n(S(=O)(=O)c2ccc(C)cc2)n1	-3	0	-11	-3	-7
CN(C)S(=O)(=O)c1cccc(C(=O)Nc2ccc(Cl)cn2)c1	-1	0	37*	8	-5
O=C(Nc1ccccc1)OCCN1CCN(Cc2ccccc2)CCC1=O	-6	-1	4	-4	-6
CC(C)(C)OC(=O)CNC(=O)c1[nH]cnc1C(=O)NC(c1ccccc1)c1ccccc1	-1	48*	-21	-25	-4
COc1ccccc1Nc1nc(-c2sc(NC(=O)c3ccccc3)nc2C)cs1	-2	1	9	-2	-8
COc1cc(/C=C/c2nc(C#N)c(N3CCCCCC3)o2)cc(OC)c1OC	·	-1	·	5	·
O=C(c1ccc2c(=O)n(CCc3ccccc3)c(=O)[nH]c2c1)N1CCN(c2ccc(F)cc2)CC1	8	0	0	-6	16
Cc1cccc(NC(=O)c2ccc(F)c(S(=O)(=O)NCc3ccco3)c2)c1	-1	-2	33*	1	-6
CCCNc1nc2c(c(=O)[nH]c(=O)n2C)n1CCC(C)C	-4	-1	-2	16	3
CC(C)OCCCNC(=O)c1cn(C)c2ccc(S(=O)(=O)N3CCCCCC3)cc2c1=O	·	-1	·	1	·
COc1ccc(N2CCN(CCOc3ccc4c(C)cc(=O)oc4c3)CC2)cc1	-1	1	72*	-34	-42
Cc1oncc1C(=O)Nc1ccc(C(F)(F)F)cc1	13	-2	36*	4	-2
COc1ccc(-c2noc(CCC(=O)NCCCN3CCN(c4ccc(F)cc4)CC3)n2)cc1	-2	1	95*	-20	-4
COc1cc(OC)c(N(C)C(=O)c2cn(C3CCCC3)c(=O)c3c2c2ccccc2n3C)cc1Cl	·	·	·	9	·
CC(C)Nc1cc(N2CCN(C3CCCCC3)CC2)c2noc3c2c1C(=O)c1ccccc1-3	·	0	·	-2	·
SMILES	D2 ag-1	D2 ag-2	D2 antagonist	D2 PAM-1	D2 PAM-2
CCOC(=O)C(CC)N1CCN(Cc2ccc(F)cc2)C(=O)C1=O (centres undefined)	·	-1	·	-6	·
COc1ccc(NC(=O)c2cc(-c3ccccc3OC)on2)cc1	-2	0	32*	-27	-10
COc1ccc(-c2nnc(SCC(=O)Nc3cccc(C(F)(F)F)c3)s2)cc1	·	2	·	6	·
COc1ccccc1N1CCN(S(=O)(=O)c2c(C)sc3ncn(CC(=O)N(C)c4ccc(Cl)cc4)c(=O)c23)CC1	·	1	·	-8	·
O=c1c2ccccc2nc(-c2ccoc2)n1CCc1ccccc1	-3	0	2	62*	0
COc1ccc(OCC(=O)NCC2(N3CCN(C)CC3)CCCCC2)cc1	·	2	·	-25	·
COc1ccc(OCC(=O)Nc2ccc3c(c2)nc(CN2CCN(C(C)=O)CC2)n3C)cc1	-3	0	11	4	5
O=C(COc1ccccc1F)NC1CC(=O)N(c2ccc3c(c2)OCCO3)C1 (centres undefined)	·	0	·	2	·
COc1cccc(NC(=O)c2ccc(-c3nc(COc4ccccc4)c(C)o3)cc2)c1	·	1	·	-3	·
CCOc1ccc(CC(=O)OCN2C(=O)c3ccccc3C2=O)cc1	0	-1	2	30*	-12
O=C(CSc1nnc2scc(-c3ccccc3)n12)c1ccc2c(c1)OCCO2	0	-1	31*	-8	3
Cc1ccc(N2C(=O)c3cccc4c([N+](=O)[O-])ccc(c34)C2=O)c2cccnc12	-3	3	19	3	-12
COc1cc(C(=O)NCCC(=O)NC(C)CCc2ccccc2)cc(OC)c1OC (centres undefined)	-4	0	-8	33*	-2
Oc1ccc(Nc2ccc3ccccc3c2)cc1	3	·	·	·	66*
COc1ccccc1N1CCN(CCCNC(=O)c2nnc(Cc3c(F)cccc3Cl)o2)CC1	·	·	·	-22	·
COc1ccc(CNC(=O)C2CCN(S(=O)(=O)c3cccc(C(F)(F)F)c3)CC2)cc1	4	0	6	-6	11
CC[C@H](C)[C@H](NC(=O)CNC(=O)COc1cc2c(c3oc(=O)cc(C)c13)CCC(C)(C)O2)C(=O)O	2	0	-21	-14	1
O=C(c1cc2ccccc2o1)N1CCN(Cc2ccc3c(c2)OCO3)CC1	-1	-1	78*	-19	-33
CCN(CC)CCN(C(=O)c1ccco1)c1nc2c(C)c(C)ccc2s1	·	2	·	-14	·
O=C(CN1CCN(c2ccc(O)cc2)CC1)Nc1ccc2c(c1)OCCO2	?	36*	-10	-9	-10
Cc1c(C(=O)Nc2ccc3c(c2)OCO3)sc2nc(-c3ccccc3)cn12	-1	0	67*	·	-14
Cc1cc2n(n1)CCCN2C(=O)Nc1cccc(C)c1C	·	1	·	2	·
O=C(CCc1nnc2n(Cc3ccccc3Cl)c(=O)c3ccccc3n12)NCCCN1CCOCC1	-1	1	-8	-5	-10
COc1ccc(NC2c3ccccc3C(=O)N2c2ccccn2)cc1 (centres undefined)	-2	-1	41*	-4	2
CCN1CCN(CC(=O)Nc2ccc(Cl)c(S(=O)(=O)N(C)C)c2)CC1	-4	-1	5	1	-18

Screening results: PubChem, National Center for Advancing Translational Sciences (NCATS)
